Test results as given in ChEMBL document CHEMBL1157539, “Thousands of chemical starting points for antimalarial lead identification” (Nature, 2010).
Fewer than 10 of roughly 13,000 compounds showed an effect of 50% or more. The list is a sample of the results.

tested on: Plasmodium falciparum; test: GSK_TCMDC: Inhibition of Plasmodium falciparum 3D7 LDH activity, using an LDH reporter assay. Test compounds present at 2uM; format: functional, organism-based

inhibition, 0%:
COc1cccc(CCN(Cc2ccccc2-c2ccc(CNC3CC(C)(C)NC(C)(C)C3)cc2)C(=O)NC2CCCCC2)c1, N#Cc1ccc(N2C[C@@H](OCc3ccccc3)C[C@H]2C(=O)NCCC(c2ccccc2)c2ccccc2)c2ccccc12, CCc1cccc2sc(N3CCN(C(=O)c4ccc([N+](=O)[O-])o4)CC3)nc12, CCOc1c(CCNCCCCNCCc2ccc3ccccc3c2OCC)ccc2ccccc12, CCN(CC)CCN(Cc1ccc(-c2ccc(C(F)(F)F)cc2)cc1)C(=O)Cn1c(CCc2ccccc2F)nc(=O)c2ccccc21, Cc1cccc2nc(-c3cccc(-c4ccc(NC(=O)c5ccoc5)cc4)c3)[nH]c12, O=c1cc(NCCCNCc2cccc(OC(F)(F)F)c2)[nH]c2ccccc12, O=C(Nc1ccc2c(c1)CCC2)N[C@H]1CCN(Cc2ccc(OCCCN3CCCCC3)cc2)C1, Fc1ccc2[nH]c(-c3cccc(-c4ccc(CNCc5cnn(-c6ccccc6)n5)cc4)c3)nc2c1, O=C1C(=Cc2c(O)ccc3ccccc23)SC(=NCc2ccccc2)N1Cc1ccccc1, Cc1cccc2nc(-c3cccc(-c4ccc(NC(=O)c5cnccc5C(F)(F)F)cc4)c3)[nH]c12, CS(=O)(=O)c1cc2c(Nc3ccc(N4CCOCC4)cc3)c(C(N)=O)cnc2cc1Br

inhibition, 4%:
Fc1ccc(C=NN=c2cc[nH]c3ccccc23)cc1, COc1ccc(OCCCCON2C(=N)N=C(N)NC2(C)C)cc1, CNCCNCc1ccc(-c2ccc(-c3nc4cc(F)ccc4[nH]3)cc2)cc1

inhibition, 6%:
COc1ccc2nccc(N3CCC(CCNCc4cc5c(cn4)OCCO5)CC3)c2c1

inhibition, 1%:
COC(=O)c1cccc(CNCc2cccc(-c3ccc(-c4nc5cccc(C)c5[nH]4)s3)c2)c1

inhibition, 7%:
CCN1CCC(N(Cc2ccc(-c3ccc(C(F)(F)F)s3)cc2)C(=O)Cn2c(CCc3cccc(F)c3F)nc(=O)c3ccccc32)CC1, CCOC(=O)NC1=NC(C)(C)N(OCCCOc2ccc(C)cc2C)C(NC(=O)OCC)=N1, O=C(Nc1cccc(F)c1)N1CCC(CN2CCOC(c3ccccc3)(c3ccccc3)C2)CC1

inhibition, 3%:
CCCCCCOc1ccc(C(=O)N(Cc2ccccc2)c2c(-c3ccccc3)nc3cc(C)ccn23)cc1, CN1CCC(Oc2ccc(CN3CC[C@H](NC(=O)c4ccc(Cl)c(F)c4)C3)c3ccccc23)C1 (stereo partly drawn), CCN1CCC(N(Cc2ccc(-c3ccc(C(F)(F)F)cc3)cc2)C(=O)Cn2c(CCc3cccc(F)c3F)nc(=O)c3ccccc32)CC1
